# According to the supplement of paper PMC10981050:
# Where “and” joins values, the source holds several entries; their conditions need not be identical. Equal entries are not always repeated. Structures can show the parent of a compound that is named as a salt.
# Legend:
# Experiment in all cases: cell viability relative to vehicle control; higher = less cytotoxic
# Details in all cases: 10 µM
# K562 = system: K562
# Procedure, shortened: (§1)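 CRISPR-edited mutant clones and isogenic wild-type clones from four leukaemia lines were screened against Selleck bioactive, kinase and epigenetic probe libraries, with identity-inconsistent compounds excluded. Each compound was acoustically dispensed at a single 10 µM dose into 384-well plates holding 2000 cells in 50 µL medium per well. After 48 h the supernatant was removed and CellTiter-Glo luminescence was read. Viability was expressed as percent of the on-plate vehicle control and analysed in Genedata Screener.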
# MARIMO = system: MARIMO
# Procedure, shortened: as §1
# MOLM14 = system: MOLM14
# Procedure, shortened: as §1
# OCI-AML2 = system: OCI-AML2
# Procedure, shortened: as §1
SMILES,cell viability (K562; SRSF2 genotype: SRSF2 P95H/wt),cell viability (K562; SRSF2 genotype: SRSF2 wt/wt) [%],cell viability (MARIMO; SRSF2 genotype: SRSF2 P95H/wt) [%],cell viability (MARIMO; SRSF2 genotype: SRSF2 wt/wt) [%],cell viability (MOLM14; SRSF2 genotype: SRSF2 P95H/wt) [%],cell viability (MOLM14; SRSF2 genotype: SRSF2 wt/wt) [%],cell viability (OCI-AML2; SRSF2 genotype: P95H/wt) [%],cell viability (OCI-AML2; SRSF2 genotype: wt/wt) [%]
O=C(CBr)N1CC([N+](=O)[O-])([N+](=O)[O-])C1,86.2% and 82.7%,81.4,85.5,101,88.6,88.7,94.3,114
C[C@H]1CCC/C=C/[C@@H]2C[C@H](O)C[C@H]2[C@H](O)/C=C/C(=O)O1 [Brefeldin A],19% and 24.5%,24.1,9.22,6.8,6.71,4.1,4.83,18.7
CC1CCC2N(C1)CC1C3CC4C(CC(=O)C5CC(O)CCC54C)C3CCC1C2(C)O (stereo not given) [Peiminine],92.5% and 90.8%,86.1,107,109,87,75.6,46.2,58.8
C[C@@H]1O[C@@H](O[C@H]2C[C@@H](O)[C@]3(CO)[C@H]4[C@H](O)C[C@]5(C)[C@@H](C6=CC(=O)OC6)CC[C@]5(O)[C@@H]4CC[C@]3(O)C2)[C@H](O)[C@H](O)[C@H]1O [Ouabain],10.4% and 12.3%,12.4,10.7,4.01,3.34,0.78,0.73,2.79
"COc1ccc(/C=C/c2cc(OC)cc(OC)c2)cc1 [3,4',5-Trimethoxy-trans-stilbene]",26.9% and 46.4%,39.7,47.5,35.7,15.3,6.3,38.2,36.4
O=c1[nH]c2ccccc2n1C1CCN(Cc2ccc(-c3[nH]c4cc5ncnc5cc4nc3-c3ccccc3)cc2)CC1,56.9% and 65.9%,61.7,66.5,76.2,53.6,43.6,48.8,47.9
Cc1cccc(C)c1NC(=O)CN1CCCC1=O [Nefiracetam (Translon)],108% and 104%,107,109,107,105,100,103,110
CCC1CN2CCC3(C(=O)Nc4ccccc43)C2CC1C(=COC)C(=O)OC (stereo not given) [Isorhychophylline],95.3% and 96.3%,95.5,83.5,72,92.5,89.1,97.3,89.8
O=c1[nH]c2ccccc2o1 [2-Benzoxazolinone],100% and 89.3%,96.7,97.2,102,98.4,104,91.5,94.2
CN1CCC(c2c[nH]c3ccc(O)cc23)CC1,107% and 100%,102,101,104,103,102,91.8,105
CCNC(=O)C[C@@H]1N=C(c2ccc(Cl)cc2)c2cc(OC)ccc2-n2c(C)nnc21,72.5% and 71.1%,73.3,38.9,41.3,30,28.7,24.7,37.5
NCC(CC(=O)O)c1ccccc1 (stereo not given) [Phenibut],105% and 102%,102,102,109,108,104,96.7,116
CCOC(=O)Nc1ccc(NCc2ccc(F)cc2)cc1N [Retigabine 2HCl],94.1% and 97.3%,97.4,91.6,103,105,102,96.5,102
CC1=C(O)C(=O)C=C2C1=CC=C1[C@@]2(C)CC[C@@]2(C)[C@@H]3C[C@](C)(C(=O)O)CC[C@]3(C)CC[C@]12C [Celastrol],0.95% and 0.55%,0.65,0.44,0.52,0.47,0.51,0.35,0.44
COC(=O)C1=CCCN(C)C1 [Arecoline HBr],93.5% and 96.8%,97.5,96,99,97.4,99.9,92,106
CC(=O)O[C@H]1C[C@H](O[C@H]2[C@@H](O)C[C@H](O[C@H]3[C@@H](O)C[C@H](O[C@H]4CC[C@@]5(C)[C@H](CC[C@@H]6[C@@H]5C[C@@H](O)[C@]5(C)[C@@H](C7=CC(=O)OC7)CC[C@]65O)C4)O[C@@H]3C)O[C@@H]2C)O[C@H](C)[C@H]1O[C@@H]1O[C@H](CO)[C@@H](O)[C@H](O)[C@H]1O [Lanatoside C],10.1% and 11.2%,12.5,14.9,5.1,4.2,0.9,0.9,3.5
C[C@]12CCC(=O)C(O)=C1CC[C@@H]1[C@@H]2CC[C@]2(C)C(=O)CC[C@@H]12 [Formestane],96.6% and 94.4%,102,93.2,107,107,103,104,112
COc1ccc(C=O)cc1 [p-Anisaldehyde],107% and 99.7%,111,103,103,105,104,97.2,117
O=c1ccc2cc3ccoc3c(O)c2o1 [Xanthotoxol],91.6% and 88.5%,87.1,84.3,95.3,92.8,92.2,96.5,93.3
CN1c2ccccc2C(NCCCCCCC(=O)O)c2ccc(Cl)cc2S1(=O)=O (stereo not given) [Tianeptine sodium],99.4% and 97.1%,97.6,106,108,107,101,98.4,111

SMILES,cell viability (K562; SRSF2 genotype: SRSF2 P95H/wt),cell viability (K562; SRSF2 genotype: SRSF2 wt/wt) [%],cell viability (MARIMO; SRSF2 genotype: SRSF2 P95H/wt) [%],cell viability (MARIMO; SRSF2 genotype: SRSF2 wt/wt) [%],cell viability (MOLM14; SRSF2 genotype: SRSF2 P95H/wt) [%],cell viability (MOLM14; SRSF2 genotype: SRSF2 wt/wt) [%],cell viability (OCI-AML2; SRSF2 genotype: P95H/wt) [%],cell viability (OCI-AML2; SRSF2 genotype: wt/wt) [%]
C[C@H]1CC[C@]2(NC1)O[C@H]1C[C@H]3[C@@H]4CC[C@H]5C[C@@H](O)CC[C@]5(C)[C@H]4CC[C@]3(C)[C@H]1[C@@H]2C [Tomatidine],92.3% and 92%,90.7,86.8,94.8,90.7,93.3,96.5,93.5
CN1C(=O)[C@@]23C[C@]4([C@]56C[C@@]78SS[C@@](CO)(C(=O)N7[C@H]5Nc5ccccc56)N(C)C8=O)c5ccccc5N[C@@H]4N2C(=O)[C@]1(CO)SS3 [Chaetocin],0.42% and 0.29%,0.65,0.27,0.33,0.25,0.28,0.23,0.24
O=P1(N(CCCl)CCCl)NCCCO1 (stereo not given) [Cyclophosphamide monohydrate],105% and 103%,108,94.6,106,99.2,102,100,106
O=C(O)CNC(=O)C1C(=O)N(C2CCCCC2)C(=O)N(C2CCCCC2)C1=O,93.8% and 88.7%,83.9,86.5,101,83.8,94.1,98.8,98.5
CC1=C[C@@H]2C(=O)[C@]3(C=C(C)[C@H](O)[C@@]3(O)[C@@H]1O)[C@H](C)C[C@@H]1[C@H]2C1(C)C [20-Deoxyingenol],79.4% and 65.6%,65.1,76.2,100,39.8,14.8,18.2,52
CC1(C)C(=O)N(c2ccc(C#N)c(C(F)(F)F)c2)C(=O)N1CCCCO,89% and 95%,92.3,91.5,103,93.5,104,88.6,96.6
O=c1cccc2n1C[C@@H]1CNC[C@H]2C1 [Cytisine],107% and 100%,92.9,93.3,107,97.7,102,94.3,104
CCN1CC2(OC(=O)c3ccccc3NC(C)=O)CCC(OC)C34C1C(CC23)C1(O)CC(OC)C2CC4C1(O)C2OC (stereo not given) [Lappaconite Hydrobromide],102% and 86.3%,88.2,86.7,96.2,89.6,96.4,97.3,87.2
CCCCC(C#N)(Cn1cncn1)c1ccc(Cl)cc1 (stereo not given) [Myclobutanil],105% and 99.5%,100,97,109,93.9,108,92.3,98.1
COc1ccc(C[C@H]2NC[C@H](O)[C@H]2OC(C)=O)cc1 [Anisomycin],4.09% and 9.55%,7.54,13.6,6.74,0.46,0.44,3.57,10.5
CCN1CCN(C(=O)Cc2ccc(Nc3ncc(F)c(Nc4ccc(C(=O)Nc5ccccc5Cl)cc4)n3)cc2)CC1 [Aurora A Inhibitor I],0.7% and 0.51%,15.3,0.53,3.65,0.41,0.49,4.67,4.81
CC[C@H]1CN2CC[C@]3(C(=O)Nc4ccccc43)[C@@H]2C[C@@H]1/C(=C\OC)C(=O)OC [Rhynchophylline],93.2% and 97.5%,89.5,80.4,77.7,88.9,88.3,86.7,88.5
CC(C)=CCCC(C)(O)C1CCC2(C)C1C(O)CC1C3(C)CCC(O)C(C)(C)C3C(OC3OC(CO)C(O)C(O)C3O)CC12C [20(S)-Ginsenoside Rh1],103% and 105%,101,106,110,102,106,107,115
CC(C)c1ccc2c(c1O)CC[C@H]1C3=C(CC[C@]21C)C(=O)OC3 [Triptophenolide],70.5% and 80.3%,79.5,70.3,62.5,99.4,92,49,61.7
C=CC[C@]1(O)CC[C@H]2[C@@H]3CCC4=CC(=O)CCC4=C3C=C[C@@]21C [Altrenogest],92.6% and 98.1%,97.5,99.9,102,99.8,107,109,96.9
COc1cc(C)[nH]c(=O)c1CNC(=O)c1c(C)n([C@H](C)C2CCN(CC(F)(F)F)CC2)c2ccccc12,103% and 99%,110,103,110,97.2,95.3,103,109
OC(CNc1ccccc1)Cn1c2ccc(Br)cc2c2cc(Br)ccc21 (stereo not given),74.2% and 72.5%,66.2,85.1,98.2,87.2,58.1,52.3,83.5
CN1CCCCC1Cn1cc(C(=O)c2cc([N+](=O)[O-])ccc2I)c2ccccc21 (stereo not given),83.1% and 88.8%,87.2,84.2,103,3.13,2.06,76.2,65.5
C[C@]12CC[C@H](O)CC1=CC[C@@H]1[C@@H]2CC[C@]2(C)C(=O)CC[C@@H]12 [Dehydroepiandrosterone (DHEA)],89.1% and 108%,102,98.1,101,108,103,110,93.2
CCN(C)C(=O)Oc1cccc([C@H](C)N(C)C)c1 [Rivastigmine tartrate (Exelon)],103% and 106%,101,101,105,99.5,108,104,113
